Experimental data reported in PubChem BioAssay.
The source made the active and inactive calls.

How the values were obtained:
[1] = system: XIP peptide (Xip251-270) binding; test: small-molecule binders of XIP peptide, primary screen, biochemical, small-molecule microarray, fluorescence 635/667 nm, 0.1 µg/mL protein (AID 1182); conditions: fluorescent protein binding, 635 nm, higher = more signal, called active from +8 up or from −8 down
XIP peptide (Xip251-270) = test: small-molecule binders of XIP peptide, primary screen, biochemical, small-molecule microarray, fluorescence 635/667 nm, 0.5 µg/mL protein (AID 1183); conditions: small-molecule microarray binding, fluorescence 635 nm; higher = more signal
[2] = Plasmodium falciparum growth inhibition, primary screen, strain 3D7, DAPI fluorescence, 100 nL (AID 1184);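 also: parasites grown inside human red blood cells in medium with human serum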; conditions: P. falciparum 3D7 growth, 3 d, higher = more signal
[3] = biological target: Homeobox protein Hox-A13 (Mus musculus) (UniProt Q62424); test: inhibitors of HoxA13-DNA binding, primary screen, biochemical, fluorescence polarization, labeled oligonucleotide (AID 1185); conditions: 15 min, higher = more signal, called active from +8 up or from −8 down
Sequence of Homeobox protein Hox-A13 (Mus musculus) (Q62424 whole entry, looked up): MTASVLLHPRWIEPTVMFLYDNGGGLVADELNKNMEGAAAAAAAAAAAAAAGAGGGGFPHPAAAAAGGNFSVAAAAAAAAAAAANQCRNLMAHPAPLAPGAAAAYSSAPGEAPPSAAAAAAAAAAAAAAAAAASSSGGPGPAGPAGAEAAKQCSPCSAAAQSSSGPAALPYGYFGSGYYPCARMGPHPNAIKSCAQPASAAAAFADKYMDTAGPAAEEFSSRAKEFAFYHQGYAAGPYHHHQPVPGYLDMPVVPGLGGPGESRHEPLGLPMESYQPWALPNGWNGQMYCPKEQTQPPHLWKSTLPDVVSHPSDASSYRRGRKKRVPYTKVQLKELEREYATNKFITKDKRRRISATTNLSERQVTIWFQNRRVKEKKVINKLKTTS

| Structure (SMILES) | composite z-score [1] | composite z-score (XIP peptide (Xip251-270)) | z-score [2] | z-score [3] |
| --- | --- | --- | --- | --- |
| CC(C)(C)N1C(=O)[C@H]2[C@@H]3C(=CC[C@H]2C1=O)C(=O)[C@H]1O[C@H]1[C@H]3O | 0.139 (inactive) | 0.283 | -2.38 | -5.76 (inactive) |
| COC(=O)[C@@H]1CC[C@H](C)[C@@H](c2ccc(C)cc2)N1C(=O)c1ccc(C=NO[C@@H](C)c2cc(-c3c(C)cc(C)cc3C)no2)cc1 | -0.274 (inactive) | 0.511 | -0.225 | 0.492 (inactive) |
| C[C@H]1CC[C@H]2C(=O)OC(COc3ccc(C(C)(C)C)cc3)CN2[C@@H]1c1ccc(Br)cc1 (stereo partly drawn) | 0.0819 (inactive) | 0.3 | 1.52 | -3.32 (inactive) |
| COc1ccc(COC(=O)NN=C2C[C@@H](O)[C@@H](O)[C@@H]3[C@@H]4C(=O)N(Cc5ccccc5)C(=O)[C@@H]4CC[C@@H]23)cc1 | -0.662 (inactive) | 0.0404 | 0.0711 | 0.19 (inactive) |
| CCCNC(=O)OC[C@H]1O[C@H](CCON=C2C[C@@H](O)[C@@H](O)[C@@H]3[C@@H]4C(=O)N(CC)C(=O)[C@@H]4CC[C@@H]23)C=C[C@@H]1Oc1ccc(OC)cc1 | -0.14 (inactive) | 0.696 | 0.497 | -7.64 (inactive) |
| CON=C(C)CCN1CCCc2nc(C)c(C)cc21 | -0.0879 (inactive) | 0.428 | -0.18 | -7.51 (inactive) |
| CC(C)=CCCC(C)=CCON=C1C[C@@H](O)[C@@H](O)[C@@H]2[C@@H]3C(=O)N(C4CCCCC4)C(=O)[C@@H]3CC[C@H]12 | 1.45 (inactive) | 0.722 | 0.273 | -0.469 (inactive) |
| CCN1C(=O)[C@H]2[C@H]3[C@H](O)[C@H](O)CC(=NNC(=O)OCc4ccccc4)[C@@H]3CC[C@H]2C1=O | -0.425 (inactive) | -0.0369 | 1.14 | -0.144 (inactive) |
| COc1cccc([C@H](O)Cn2cc(-c3ccc(CON=C(C)C)cc3)nn2)c1 | 0.218 (inactive) | -0.851 | -1.11 | -4.2 (inactive) |
| O=C1[C@H]2[C@H]3[C@H](O)[C@H](O)CC(=NO[C@@H]4O[C@H](CO)[C@@H](O)[C@H](O)[C@H]4O)[C@@H]3CC[C@H]2C(=O)N1c1cccc(Oc2ccccc2)c1 | 0.311 (inactive) | 0.519 | -0.197 | -1.14 (inactive) |
| CC1(C)O[C@H]2O[C@H]([C@H](O)CON=C3[C@H]4CCn5c(=O)n(-c6ccccc6)c(=O)n5[C@H]4[C@H](O)[C@@H]4O[C@H]34)[C@H](O)[C@H]2O1 | 0.469 (inactive) | -0.0051 | -0.511 | -0.437 (inactive) |
| CCN1C(=O)[C@H]2[C@H]3[C@H](O)[C@H](O)CC(=NNC(=O)OCc4ccccc4)[C@H]3CC[C@H]2C1=O | -0.249 (inactive) | 0.129 | -0.114 | -1.7 (inactive) |
